Results on three compounds are retold here after PubChem BioAssay (EPA / NIEHS).

The target of test [1] is Estrogen-related receptor gamma (Homo sapiens) (UniProt P62508). The test is described as follows: ATG_ERRg_TRANS: Attagene TRANS-FACTORIAL HepG2 Assay for human Estrogen-Related Receptor gamma (ERRg) (AID 2282977; active = hit-call score of the fitted dose curve at least 0.9, where 1 is the maximum;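 also: hits increase reporter signal over DMSO so potencies reflect activators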). Conditions: HepG2 Attagene TRANS reporter, ERRg transactivation. The essentials: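 Readout: fluorescent reporter-mRNA fragments resolved by capillary electrophoresis after RT-PCR and HpaI cut. Cells: transiently transfected HepG2 carrying GAL4-UAS reporters driven by exogenous NR-Gal4 chimeras, dosed 24 h. Activity fitted upward relative to DMSO baseline.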

Test [2] concerns the target Bile acid receptor (Homo sapiens) (UniProt Q96RI1). Description: ATG_FXR_TRANS: Attagene TRANS-FACTORIAL HepG2 Assay for Farnesoid X Receptor (FXR) (AID 2282979; active = hit-call score of the fitted dose curve at least 0.9, where 1 is the maximum;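 also: hits raise reporter mRNA above DMSO so AC50 marks FXR activation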). Conditions: HepG2 Attagene TRANS FXR-GAL4 reporter transcription. The method, boiled down:
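Transient transfection of HepG2 with multiplexed GAL4-UAS reporter units; exogenous FXR-GAL4 chimera. Dose 24 h → TriZol RNA → oligo(dT) RT → PCR, 6-FAM primer extension, HpaI cut → CE. Gain vs DMSO.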

For test [3], the target named is Oxysterols receptor LXR-alpha (Homo sapiens) (UniProt Q13133). The test is described as follows: ATG_LXRa_TRANS: Attagene TRANS-FACTORIAL HepG2 Assay for human Liver X Receptor alpha (LXRa) (AID 2282980; active = hit-call score of the fitted dose curve at least 0.9, where 1 is the maximum). Conditions: HepG2 Attagene TRANS reporter, LXRa transactivation. The essentials: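 Transfect HepG2 with GAL4-UAS multiplex reporter constructs (TRANS format, chimeric receptor-GAL4); treat 24 h; extract RNA, reverse-transcribe, PCR-amplify, FAM-label, HpaI-digest; resolve fragments by capillary electrophoresis. Upward response vs DMSO.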

The target in test [4] is Oxysterols receptor LXR-beta (Homo sapiens) (UniProt P55055). The test is described as follows: ATG_LXRb_TRANS: Attagene TRANS-FACTORIAL HepG2 Assay for human Liver X Receptor beta (LXRb) (AID 2282981; active = hit-call score of the fitted dose curve at least 0.9, where 1 is the maximum). The conditions noted are these: HepG2 Attagene TRANS GAL4-LXRb reporter, mRNA. The essentials:
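Readout: fluorescent reporter mRNA fragments resolved by capillary electrophoresis after RT-PCR. System: transiently transfected human HepG2, exogenous LXRb-Gal4 chimera driving GAL4-UAS reporter, 24 h dosing. Activity fitted upward against DMSO baseline.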

Test [5] has as its target Hepatocyte nuclear factor 4-alpha (Homo sapiens) (UniProt P41235). Description: ATG_HNF4a_TRANS: Attagene TRANS-FACTORIAL HepG2 Assay for human Hepatocyte Nuclear Factor 4 alpha (HNF4a) (AID 2282982; active = hit-call score of the fitted dose curve at least 0.9, where 1 is the maximum). The conditions noted are these: HepG2 HNF4a transactivation reporter, mRNA readout. The method, boiled down: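 Transient MRTU transfection of HepG2, 24 h dosing. Readout: reporter mRNA via RT-PCR + capillary electrophoresis, fluorescence; activity fit upward relative to DMSO control.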

Test [6] in a line: ATG_M_06_TRANS: Attagene TRANS-FACTORIAL HepG2 Assay for M06 Transcription Factor (Internal Marker) (AID 2282983; active = hit-call score of the fitted dose curve at least 0.9, where 1 is the maximum;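 also: reporter transcript level by RT-PCR then capillary electrophoresis fluorescence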). Conditions: HepG2 Attagene TRANS M06 internal marker reporter. The method, boiled down:
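Background control endpoint: reporter mRNA from transiently transfected HepG2 after 24 h dosing, detected by RT-PCR with capillary electrophoresis fluorescence. Analysed for gain versus DMSO.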

Test [7] is described as follows: ATG_M_32_TRANS: Attagene TRANS-FACTORIAL HepG2 Assay for M32 Transcription Factor (Internal Marker) (AID 2282984; active = hit-call score of the fitted dose curve at least 0.9, where 1 is the maximum;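 also: transcript level of a background control reporter unit measured by RT-PCR and capillary electrophoresis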). The conditions noted are these: HepG2 Attagene TRANS M32 internal marker reporter. The method, boiled down:
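Read-out: fluorescent reporter cDNA fragments resolved by capillary electrophoresis after RT-PCR of total RNA. Transfected HepG2 cells were exposed to chemical for 24 h. Activity scored in the positive direction relative to DMSO.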

For test [8], the target named is Nuclear receptor subfamily 4 group A member 2 (Homo sapiens) (UniProt P43354). Description: ATG_NURR1_TRANS: Attagene TRANS-FACTORIAL HepG2 Assay for human Nuclear Receptor Related Protein 1 (NURR1) (AID 2282985; active = hit-call score of the fitted dose curve at least 0.9, where 1 is the maximum). The conditions noted are these: HepG2 Attagene TRANS reporter, mRNA readout. The method, boiled down:
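Read-out: reporter mRNA induction by RT-PCR plus capillary electrophoresis with fluorescence detection, after 24 h dosing of transfected HepG2 cells. Exogenous NR-Gal4 chimera activity drives GAL4-UAS reporter; activity fitted upward versus DMSO.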

Test [9] has as its target Nuclear respiratory factor 1 (Homo sapiens) (UniProt Q16656). Description: ATG_NRF1_CIS: Attagene CIS-FACTORIAL HepG2 Assay for human Nuclear Respiratory Factor 1 (NRF1) Orphan Gene (AID 2282987). Conditions: HepG2 NRF1 cis-element reporter, Attagene multiplex; actives raise or lower the signal. The method, boiled down:
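Reporter mRNA induction or loss in HepG2 cells after 24 h dosing; cis-regulated reporter constructs report endogenous transcription-factor activity. Quantified by RT-PCR/capillary electrophoresis fluorescence, DMSO-referenced.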

The nature of test [10]: ATG_NFI_CIS: Attagene CIS-FACTORIAL HepG2 Assay for human Nuclear Factor I (NFI) (AID 2282989). Conditions: HepG2 cis-regulatory reporter, NFI response element transcription; actives raise or lower the signal. The method, boiled down: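 Cells: human liver HepG2, transiently transfected with promoter-regulated reporter transcription units. Exposure 24 h. Detection: fluorescent RT-PCR products separated by capillary electrophoresis, normalised to DMSO negative control.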

The target of test [11] is Myc proto-oncogene protein (Homo sapiens) (UniProt P01106). Description: ATG_Myc_CIS: Attagene CIS-FACTORIAL HepG2 Assay for human Myelocytomatosis (Myc) Proto-Oncogene Transcription Factor (AID 2282990). Conditions: HepG2, Attagene cis-reporter transcription factor activity; actives raise or lower the signal. The essentials: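 Read-out: fluorescent reporter mRNA fragments resolved by capillary electrophoresis after RT-PCR. Human HepG2 liver cells carried transfected cis-element reporter units and were dosed for 24 h. Gain or loss of signal fitted relative to DMSO baseline.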

Test [12] is described as follows: ATG_NF_kB_CIS: Attagene CIS-FACTORIAL HepG2 Assay for human Nuclear Factor Kappa B (NF-kB) (AID 2282991). Conditions: HepG2 Attagene cis-factorial NF-kB reporter mRNA; actives raise or lower the signal. The essentials: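 DMSO served as negative control and baseline for bidirectional curve fitting. Transiently transfected HepG2 cells were dosed for 24 h, then reporter transcripts were measured by RT-PCR with capillary electrophoresis detection.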

The nature of test [13]: ATG_NRF2_ARE_CIS: Attagene CIS-FACTORIAL HepG2 Assay for human Nuclear Factor Erythroid 2 Related Factor 2 (NFR2) response to Antioxidant Response Elements (ARE) (AID 2282992).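 As to AC50: reporter mRNA level measured by RT-PCR and capillary electrophoresis fluorescence.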 Conditions: HepG2 Attagene ARE/NRF2 reporter, transcription factor activity; actives raise or lower the signal. The method, boiled down:
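Fluorescence intensity of reporter-specific cDNA fragments, separated by capillary electrophoresis, reflects mRNA induction in transfected HepG2 cells at 24 h. Activity is fitted bidirectionally, DMSO serving as baseline.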

Test [14] can be described thus: ATG_Oct_MLP_CIS: Attagene CIS-FACTORIAL HepG2 Assay for human Octamer-Binding Transcription Factor (Oct) (AID 2282993). Conditions: HepG2 Attagene cis-factorial Oct reporter, mRNA; actives raise or lower the signal. The essentials: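 HepG2, transient MRTU transfection, cis promoter elements; 24 h dosing; RT-PCR/CE fluorescence read-out of reporter mRNA; fit both directions vs DMSO.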

Test [15] deals with Cellular tumor antigen p53 (Homo sapiens) (UniProt P04637). The test is described as follows: ATG_p53_CIS: Attagene CIS-FACTORIAL HepG2 Assay for human p53 Transcription Factor (AID 2282994). The conditions noted are these: HepG2 p53 cis-element reporter, Attagene mRNA; actives raise or lower the signal. The method, boiled down:
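Transiently transfected HepG2 (multiple cis reporter transcription units); exposure 24 h; reporter RNA via RT-PCR, 6-FAM extension, 2 h HpaI digest at 37 C, CE detection; DMSO baseline.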

A short description of test [16]: BSK_3C_TissueFactor: BioMAP Diversity Plus: 3C Assay for Tissue Factor Biomarker Activity (AID 2282997). The conditions noted are these: BioMAP 3C HUVEC, tissue factor biomarker readout; actives raise or lower the signal. The method, boiled down:
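After a 24 h chemical exposure of primary human umbilical vein endothelial cells, Tissue Factor levels were quantified by ELISA.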

Test [17] can be described thus: BSK_3C_uPAR: BioMAP Diversity Plus: 3C Assay for Urokinase-type plasminogen activator receptor (uPAR) Biomarker Activity (AID 2282998). The conditions noted are these: BioMAP 3C HUVEC, uPAR biomarker ELISA; actives raise or lower the signal. The essentials: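 A multiplexed primary-cell system built on human umbilical vein endothelium was used, with chemical present for 24 h before reading. Cell-surface uPAR was detected by ELISA; signal change in either direction counted against DMSO.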
(In general: ELISA stands for enzyme-linked immunosorbent assay.)

Test [18] can be described thus: BSK_4H_Eotaxin3: BioMAP Diversity Plus: 4H Assay for Eotaxin 3 Biomarker Activity (AID 2283000).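 As to outcome: CCL26 protein level quantified by ELISA in parallel with SRB cytotoxicity check.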 The conditions noted are these: primary human endothelial cells (HUVEC); actives raise or lower the signal. The method, boiled down:
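Chemicals were added to human umbilical vein endothelium cultures, and Eotaxin-3 was quantified by ELISA at 24 h. Values were derived by bidirectional fitting with DMSO serving as negative control and activity baseline.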

Test [19] can be described thus: BSK_3C_VCAM1: BioMAP Diversity Plus: 3C Assay for Vascular cell adhesion molecule 1 (VCAM1) Biomarker Activity (AID 2282999). The conditions noted are these: BioMAP 3C HUVEC, VCAM1 ELISA, cytokine-stimulated; actives raise or lower the signal. The essentials: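 HUVEC primary cells, 24 h compound exposure; VCAM-1 by ELISA; gain/loss of signal fitted bidirectionally vs DMSO baseline.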

The target of test [20] is Transcriptional activator Myb (Homo sapiens) (UniProt P10242). The test is described as follows: ATG_Myb_CIS: Attagene CIS-FACTORIAL HepG2 Assay for human Myeloblastosis (Myb) Proto-Oncogene Transcription Factor (AID 2282986). Conditions: HepG2 Attagene CIS-FACTORIAL Myb reporter transcription; actives raise or lower the signal. The method, boiled down: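 Using HepG2 liver cells bearing transiently transfected cis-promoter reporter constructs, the assay measures induction or loss of reporter mRNA after 24 hours of dosing. Detection used fluorescently labeled RT-PCR products separated by capillary electrophoresis.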

“And” between values parts separate entries of the source, which are not always exact repeats. Equal values may be shown once. Records with an inconclusive call do not appear. The source holds several records for some structures; these can differ, active in one and inactive in another. The source made the active and inactive calls. The calls were made as follows, unless noted: active = hit-call score of the fitted dose curve at least 0.9, where 1 is the maximum; inactive = score below 0.9.

Chain of Myc proto-oncogene protein (Homo sapiens) (P01106 whole entry, looked up, the tested form may be a part): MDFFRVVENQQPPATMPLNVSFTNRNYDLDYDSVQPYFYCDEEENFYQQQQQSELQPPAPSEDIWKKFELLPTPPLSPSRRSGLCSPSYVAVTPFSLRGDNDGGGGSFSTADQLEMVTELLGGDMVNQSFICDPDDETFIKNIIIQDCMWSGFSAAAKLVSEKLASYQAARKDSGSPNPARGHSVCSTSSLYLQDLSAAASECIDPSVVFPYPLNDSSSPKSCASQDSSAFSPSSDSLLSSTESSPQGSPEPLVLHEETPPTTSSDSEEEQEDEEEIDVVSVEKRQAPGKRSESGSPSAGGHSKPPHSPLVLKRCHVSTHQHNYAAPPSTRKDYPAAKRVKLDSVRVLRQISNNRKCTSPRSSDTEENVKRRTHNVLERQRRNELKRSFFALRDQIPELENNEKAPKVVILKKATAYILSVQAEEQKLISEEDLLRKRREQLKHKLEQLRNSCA
Chain of Nuclear receptor subfamily 4 group A member 2 (Homo sapiens) (P43354 whole entry, looked up, the tested form may be a part): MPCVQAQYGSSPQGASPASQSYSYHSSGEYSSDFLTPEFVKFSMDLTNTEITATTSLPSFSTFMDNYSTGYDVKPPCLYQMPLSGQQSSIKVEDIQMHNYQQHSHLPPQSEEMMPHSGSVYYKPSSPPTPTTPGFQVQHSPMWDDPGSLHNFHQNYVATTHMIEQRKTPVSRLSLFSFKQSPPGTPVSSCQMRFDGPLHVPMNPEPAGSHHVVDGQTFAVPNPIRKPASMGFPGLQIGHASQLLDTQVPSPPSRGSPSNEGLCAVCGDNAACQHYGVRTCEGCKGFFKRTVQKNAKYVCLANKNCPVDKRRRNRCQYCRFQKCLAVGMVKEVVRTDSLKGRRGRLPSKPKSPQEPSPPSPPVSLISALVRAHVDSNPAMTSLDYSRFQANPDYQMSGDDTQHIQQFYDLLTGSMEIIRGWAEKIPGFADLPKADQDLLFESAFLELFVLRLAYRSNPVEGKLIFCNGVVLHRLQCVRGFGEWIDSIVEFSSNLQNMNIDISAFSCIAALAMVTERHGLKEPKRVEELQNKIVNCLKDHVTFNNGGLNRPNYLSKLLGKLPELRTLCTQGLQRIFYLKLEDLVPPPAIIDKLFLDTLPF
Chain of Bile acid receptor (Homo sapiens) (Q96RI1 whole entry, looked up, the tested form may be a part): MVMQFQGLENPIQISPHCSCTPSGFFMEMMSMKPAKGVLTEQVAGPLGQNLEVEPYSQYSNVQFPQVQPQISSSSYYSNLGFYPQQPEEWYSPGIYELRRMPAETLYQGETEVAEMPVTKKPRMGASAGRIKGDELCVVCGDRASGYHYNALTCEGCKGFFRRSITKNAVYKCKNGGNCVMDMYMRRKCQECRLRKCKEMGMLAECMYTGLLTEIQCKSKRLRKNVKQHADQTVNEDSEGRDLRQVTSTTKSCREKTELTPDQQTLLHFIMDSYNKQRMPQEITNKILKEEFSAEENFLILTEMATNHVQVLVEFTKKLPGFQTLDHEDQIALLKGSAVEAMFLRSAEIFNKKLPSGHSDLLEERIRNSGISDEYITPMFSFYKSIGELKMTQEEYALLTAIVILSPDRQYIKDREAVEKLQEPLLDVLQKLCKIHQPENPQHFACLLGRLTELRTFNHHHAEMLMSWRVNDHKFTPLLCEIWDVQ
Chain of Transcriptional activator Myb (Homo sapiens) (P10242 whole entry, looked up): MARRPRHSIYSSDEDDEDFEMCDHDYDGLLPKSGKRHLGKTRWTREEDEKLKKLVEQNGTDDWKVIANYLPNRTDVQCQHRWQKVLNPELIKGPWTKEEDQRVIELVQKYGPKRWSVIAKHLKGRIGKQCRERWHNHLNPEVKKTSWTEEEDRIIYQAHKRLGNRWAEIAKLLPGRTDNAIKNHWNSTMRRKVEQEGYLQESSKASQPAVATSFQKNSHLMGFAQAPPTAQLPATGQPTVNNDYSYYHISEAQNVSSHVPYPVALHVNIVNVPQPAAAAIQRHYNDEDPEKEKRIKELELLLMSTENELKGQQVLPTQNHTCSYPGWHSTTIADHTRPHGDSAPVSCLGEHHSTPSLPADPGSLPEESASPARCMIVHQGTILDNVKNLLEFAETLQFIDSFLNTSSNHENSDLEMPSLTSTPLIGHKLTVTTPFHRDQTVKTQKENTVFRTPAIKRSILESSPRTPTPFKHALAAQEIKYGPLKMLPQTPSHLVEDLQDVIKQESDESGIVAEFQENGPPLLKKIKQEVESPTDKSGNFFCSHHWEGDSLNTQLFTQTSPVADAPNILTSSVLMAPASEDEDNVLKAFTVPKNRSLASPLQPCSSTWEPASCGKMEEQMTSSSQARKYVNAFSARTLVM
Chain of Hepatocyte nuclear factor 4-alpha (Homo sapiens) (P41235 whole entry, looked up): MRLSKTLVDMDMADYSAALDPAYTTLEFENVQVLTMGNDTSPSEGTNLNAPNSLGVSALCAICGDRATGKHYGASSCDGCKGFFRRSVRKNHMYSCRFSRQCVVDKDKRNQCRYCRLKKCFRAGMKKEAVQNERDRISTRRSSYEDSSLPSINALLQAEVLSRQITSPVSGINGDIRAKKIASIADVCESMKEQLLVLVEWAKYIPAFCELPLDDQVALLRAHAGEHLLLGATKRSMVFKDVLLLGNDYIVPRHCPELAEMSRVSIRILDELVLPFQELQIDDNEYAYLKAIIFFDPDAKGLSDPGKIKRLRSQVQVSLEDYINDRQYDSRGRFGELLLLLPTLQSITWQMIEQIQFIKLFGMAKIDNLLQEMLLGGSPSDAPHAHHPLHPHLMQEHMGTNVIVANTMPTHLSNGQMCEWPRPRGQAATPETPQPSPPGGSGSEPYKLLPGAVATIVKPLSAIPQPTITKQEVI
Chain of Nuclear respiratory factor 1 (Homo sapiens) (Q16656 whole entry, looked up): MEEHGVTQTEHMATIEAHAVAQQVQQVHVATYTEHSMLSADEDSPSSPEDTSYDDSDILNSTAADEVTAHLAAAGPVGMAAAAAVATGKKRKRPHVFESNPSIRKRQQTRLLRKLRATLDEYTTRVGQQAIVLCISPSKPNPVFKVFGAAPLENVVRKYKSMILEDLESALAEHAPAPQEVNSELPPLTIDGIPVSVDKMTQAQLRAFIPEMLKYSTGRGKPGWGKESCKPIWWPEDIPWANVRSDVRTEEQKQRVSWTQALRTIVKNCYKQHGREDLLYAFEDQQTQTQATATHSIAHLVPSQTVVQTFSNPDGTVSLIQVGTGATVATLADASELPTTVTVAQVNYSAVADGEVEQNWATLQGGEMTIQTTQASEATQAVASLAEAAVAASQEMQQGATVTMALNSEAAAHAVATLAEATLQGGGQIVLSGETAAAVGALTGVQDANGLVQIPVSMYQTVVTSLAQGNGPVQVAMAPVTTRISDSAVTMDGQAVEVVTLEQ
Chain of Estrogen-related receptor gamma (Homo sapiens) (P62508 whole entry, looked up, the tested form may be a part): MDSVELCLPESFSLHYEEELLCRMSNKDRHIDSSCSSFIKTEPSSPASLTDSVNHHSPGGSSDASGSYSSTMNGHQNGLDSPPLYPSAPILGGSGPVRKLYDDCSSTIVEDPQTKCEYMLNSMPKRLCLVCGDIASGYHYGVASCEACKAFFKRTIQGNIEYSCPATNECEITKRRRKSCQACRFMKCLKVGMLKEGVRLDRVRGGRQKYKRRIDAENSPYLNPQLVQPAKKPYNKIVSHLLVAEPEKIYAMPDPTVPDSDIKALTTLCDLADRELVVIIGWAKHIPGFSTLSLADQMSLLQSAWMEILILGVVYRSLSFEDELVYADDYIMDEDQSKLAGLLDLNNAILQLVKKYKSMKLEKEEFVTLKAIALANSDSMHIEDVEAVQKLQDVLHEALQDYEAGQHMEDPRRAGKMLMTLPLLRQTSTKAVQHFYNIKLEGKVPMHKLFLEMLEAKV
Chain of Oxysterols receptor LXR-alpha (Homo sapiens) (Q13133 whole entry, looked up, the tested form may be a part): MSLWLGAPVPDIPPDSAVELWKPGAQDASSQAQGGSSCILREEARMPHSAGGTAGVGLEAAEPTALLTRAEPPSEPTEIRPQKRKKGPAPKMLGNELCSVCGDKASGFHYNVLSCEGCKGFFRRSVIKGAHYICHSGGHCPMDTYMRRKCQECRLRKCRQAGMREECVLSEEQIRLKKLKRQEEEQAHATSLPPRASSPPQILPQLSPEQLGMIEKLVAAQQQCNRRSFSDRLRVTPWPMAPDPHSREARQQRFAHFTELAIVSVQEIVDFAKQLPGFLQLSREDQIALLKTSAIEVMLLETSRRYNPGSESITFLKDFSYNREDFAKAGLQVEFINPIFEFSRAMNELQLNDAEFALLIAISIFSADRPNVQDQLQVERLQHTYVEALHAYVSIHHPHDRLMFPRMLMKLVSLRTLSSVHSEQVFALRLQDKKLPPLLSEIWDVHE
Chain of Oxysterols receptor LXR-beta (Homo sapiens) (P55055 whole entry, looked up, the tested form may be a part): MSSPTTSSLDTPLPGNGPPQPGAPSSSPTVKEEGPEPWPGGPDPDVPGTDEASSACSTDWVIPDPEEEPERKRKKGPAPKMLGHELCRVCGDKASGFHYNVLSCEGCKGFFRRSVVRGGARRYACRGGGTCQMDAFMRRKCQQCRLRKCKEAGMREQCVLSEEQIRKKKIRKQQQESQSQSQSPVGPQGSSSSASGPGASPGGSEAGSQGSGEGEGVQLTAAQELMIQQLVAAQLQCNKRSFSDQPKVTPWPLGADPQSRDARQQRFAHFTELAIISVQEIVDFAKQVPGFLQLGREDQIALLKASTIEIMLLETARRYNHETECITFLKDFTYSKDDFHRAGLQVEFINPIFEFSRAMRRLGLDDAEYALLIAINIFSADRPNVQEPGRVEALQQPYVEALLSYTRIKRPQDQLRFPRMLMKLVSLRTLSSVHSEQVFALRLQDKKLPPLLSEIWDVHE
Chain of Cellular tumor antigen p53 (Homo sapiens) (P04637 whole entry, looked up): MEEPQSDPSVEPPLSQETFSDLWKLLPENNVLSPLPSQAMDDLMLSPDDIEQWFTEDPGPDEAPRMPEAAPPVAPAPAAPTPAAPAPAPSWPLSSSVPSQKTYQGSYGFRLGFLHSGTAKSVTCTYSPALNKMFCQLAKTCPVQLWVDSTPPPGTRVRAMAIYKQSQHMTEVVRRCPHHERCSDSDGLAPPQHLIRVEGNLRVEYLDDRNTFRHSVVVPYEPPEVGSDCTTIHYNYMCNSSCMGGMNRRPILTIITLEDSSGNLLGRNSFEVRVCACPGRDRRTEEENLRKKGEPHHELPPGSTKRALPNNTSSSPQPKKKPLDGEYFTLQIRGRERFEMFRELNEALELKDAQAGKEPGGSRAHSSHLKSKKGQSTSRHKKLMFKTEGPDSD

Broadly, the AC50 is the concentration at which the activity in the assay is half-maximal. In the case of `CCC(C)(c1ccc(O)cc1)c1ccc(O)cc1`, the compound was classed as inactive in [1], in test [2], in test [3], in test [4], in test [5] and in [6]. Further, the compound was classed as inactive in [7], in test [8], in [9], in [10], in test [11] and in [12]. The compound was called inactive in test [13], in test [14], in test [15], in test [16] and in test [18]. Moreover, the AC50 in test [10] is 53 µM (active); in test [12], 44.8 µM (active); in [13] it was 20 µM (active) and 15.3 µM (active) and 9.27 µM (active); in test [14], 53 µM (active) and 45.7 µM (active) and 9.52 µM (active); in test [15], 53.6 µM (active) and 33.4 µM (active) and 45.8 µM (active); in [17], 32.8 µM (active).
For `CO/C=C(/C(=O)OC)c1ccccc1COc1cccc(C(F)(F)F)n1`, the compound was called inactive in test [2], in test [7], in test [9], in [10], in [11] and in test [12]. Moreover, in test [15], the outcome was inactive. Also, the AC50 in test [8] was 29.3 µM (active); in [13], 5.41 µM (active); in test [14] it was 11.5 µM (active); in test [16], 10.4 µM (active); in test [17], 36.9 µM (active); in [19], 20 µM (active).
`O=C(O)C(F)(F)C(F)(F)C(F)(F)C(F)(F)C(F)(F)C(F)(F)C(F)(F)C(F)(F)C(F)(F)F`: the result in [1], in test [3], in [4], in test [5], in test [6] and in test [7] was inactive. Further, the compound was classed as inactive in test [8], in [20], in [9], in test [10], in [11] and in [12]. In addition, the result in [14], in test [15], in [16] and in [17] was inactive. Moreover, the AC50 in test [8] was 12.9 µM (active); in test [13] it was 59.6 µM (active) and 12.3 µM (active) and 24.7 µM (active); in test [14], 45.5 µM (active) and 50 µM (active); in test [15], 46.9 µM (active) and 69.4 µM (active); in test [16] it was 51.8 µM (active) and 50.7 µM (active); in [17] it was 46.2 µM (active) and 51.4 µM (active). In addition, in test [18], the AC50 is 29.9 µM (active) and 49.3 µM (active) and 51.1 µM (active).
